Source: PubChem
ULK1 primary: ULK1 kinase inhibitors, primary screen, biochemical, AlphaScreen; Serine/threonine-protein kinase ULK1 (Homo sapiens), O75385; AlphaScreen Atg13 phosphorylation by ULK1, luminescence; inhibition, % at 5.96 µM; 30,000 tested, 1.9% active; in the data active = inhibition above about 43%
ASK1 inh: ASK1 kinase inhibitors, primary screen, biochemical, AlphaScreen | inhibition, % at 7.44 µM | 22,000 tested, 0.99% active | AlphaScreen MKK6 phosphorylation by ASK1, luminescence | Mitogen-activated protein kinase kinase kinase 5 (Homo sapiens), Q99683; in the data active = inhibition above about 35%
Target sequence (Q99683 whole entry, looked up): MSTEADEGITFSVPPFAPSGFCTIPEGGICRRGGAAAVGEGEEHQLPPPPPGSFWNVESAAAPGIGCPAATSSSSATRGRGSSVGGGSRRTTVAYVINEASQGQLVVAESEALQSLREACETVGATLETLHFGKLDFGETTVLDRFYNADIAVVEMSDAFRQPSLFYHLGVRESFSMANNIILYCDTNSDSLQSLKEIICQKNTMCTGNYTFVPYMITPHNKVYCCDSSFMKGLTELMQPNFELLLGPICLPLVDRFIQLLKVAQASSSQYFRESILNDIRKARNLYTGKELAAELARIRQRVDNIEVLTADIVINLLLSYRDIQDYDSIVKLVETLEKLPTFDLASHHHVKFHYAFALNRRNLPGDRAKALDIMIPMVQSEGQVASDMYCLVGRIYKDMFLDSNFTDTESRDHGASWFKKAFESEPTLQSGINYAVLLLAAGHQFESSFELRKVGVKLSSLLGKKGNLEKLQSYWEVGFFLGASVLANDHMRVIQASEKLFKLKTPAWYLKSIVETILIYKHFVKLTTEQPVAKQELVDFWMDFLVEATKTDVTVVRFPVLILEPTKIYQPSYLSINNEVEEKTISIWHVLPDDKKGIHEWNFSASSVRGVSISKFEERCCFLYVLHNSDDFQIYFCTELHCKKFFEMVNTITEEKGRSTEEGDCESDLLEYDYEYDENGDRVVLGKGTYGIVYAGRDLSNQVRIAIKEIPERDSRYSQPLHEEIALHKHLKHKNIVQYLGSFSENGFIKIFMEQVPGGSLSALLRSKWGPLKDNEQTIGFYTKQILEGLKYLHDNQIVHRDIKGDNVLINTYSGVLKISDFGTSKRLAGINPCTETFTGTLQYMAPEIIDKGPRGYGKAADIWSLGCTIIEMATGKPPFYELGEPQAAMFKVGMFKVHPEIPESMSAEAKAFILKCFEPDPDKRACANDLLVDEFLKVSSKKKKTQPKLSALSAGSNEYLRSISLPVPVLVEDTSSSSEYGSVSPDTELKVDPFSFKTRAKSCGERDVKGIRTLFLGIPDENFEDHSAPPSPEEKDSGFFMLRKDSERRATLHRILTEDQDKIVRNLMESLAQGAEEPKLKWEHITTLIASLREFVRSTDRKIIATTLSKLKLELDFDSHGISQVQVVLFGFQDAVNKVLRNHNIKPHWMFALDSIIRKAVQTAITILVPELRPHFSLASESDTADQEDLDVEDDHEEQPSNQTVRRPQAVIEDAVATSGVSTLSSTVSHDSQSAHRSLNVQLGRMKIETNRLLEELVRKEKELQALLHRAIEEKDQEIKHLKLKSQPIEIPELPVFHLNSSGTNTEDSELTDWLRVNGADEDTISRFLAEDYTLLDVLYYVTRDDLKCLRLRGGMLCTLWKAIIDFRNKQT
Large screens that a line does not name were inactive; ! = not confirmed by another sample. Most compounds without a hit are left out; they make up all but 2.4% or so of the library.

CC(=O)c1cccc(-c2ncc(C)c(Nc3ccc(N4CCOCC4)cc3)n2)c1	none
Oc1ccc(CCNc2ncnc3nc(Nc4ccccc4)[nH]c23)cc1	none
COc1cc(Nc2nc(-c3cccc(C(C)=O)c3)ncc2C)cc(OC)c1OC	none
COc1cc(Nc2cc(C)nc(Nc3cccnc3)n2)cc(OC)c1OC	ULK1 primary 45
O=C1/C(=C/c2cccs2)CCC/C1=C\c1cccs1	ULK1 primary 82 (no result: ASK1 inh)
Cn1ncc2cc(Nc3ncc4ccc(-c5cn[nH]c5)cc4n3)ccc21	ULK1 primary 75
c1cc(N2CCOCC2)ccc1Nc1nc(NCCN2CCOCC2)nc2c1ncn2C1CCCCC1	ULK1 primary 55
Cn1nccc1Nc1nc(NCCc2ccc(O)cc2)c2ncn(Cc3ccc(C(F)(F)F)cc3)c2n1	none
c1ccc2nc(Nc3ccc(-n4cnc(N5CCOCC5)n4)cc3)ncc2c1	ULK1 primary 46
CNC(=O)c1ccccc1Nc1cc(Nc2ccc(C(=O)N(C)C)cc2OC)ncc1C(F)(F)F	ULK1 primary 88
NC(=O)c1ccc(-c2cc(NCc3cccnc3)nc(N)n2)cc1	none
c1cncc(Nc2nc(NC3CC3)c3[nH]cnc3n2)c1	ULK1 primary 60
COc1ccc(CC(=O)Nc2cc(Nc3ccccc3C(=O)NC[C@H](O)C(=O)N(C)C)ccn2)cc1	none
COc1cccc(CN(CC(C)C)C(=O)Nc2ccc(-c3cn[nH]c3)cc2)c1	none
FC(F)(F)c1cccc(CNc2nc(N3CCC(N4CCOCC4)CC3)nc3c2ncn3C2CCCCC2)c1	none
O=C(Nc1cccc(Nc2nccc(-c3ccc4nc(C5CC5)[nH]c(=O)c4c3)n2)c1)N1CCCC1	ULK1 primary 51
Cc1c(NC(=O)C2COc3ccccc3O2)ccc(-c2cn[nH]c2)c1C (stereo not drawn)	none
COc1cc(Nc2nc(-c3ccc(C(=O)NC4CC4)cc3)ncc2C)cc(OC)c1OC	none
Oc1cc(O)cc(O)c1	none (no result: ASK1 inh)
c1ccc(-c2ccc3cnc(Nc4ccc(-n5cnc(N6CCOCC6)n5)cc4)nc3c2)cc1	none
CC(C)n1cnc2c(Nc3ccc(N4CCOCC4)cc3)nc(Nc3nccc4ccccc34)nc21	none
c1cc(Cn2ccnc2)cc(Nc2nccc(-c3cncc(N4CCOCC4)c3)n2)c1	ULK1 primary 80
OCC1CCCN1c1nc(Nc2ccc(N3CCOCC3)cc2)c2ncn(-c3ccccc3)c2n1 (stereo not drawn)	ULK1 primary 61
CCOC(=O)c1cccc(-n2ncc3ccc(C(N)=O)cc32)c1	none
CC(=O)N(CCC(Cc1ccccc1)C1CCOC(C)(C)C1)Cc1ccco1 (stereo not drawn)	none (no result: ASK1 inh)
CC(=O)Nc1ccc(Nc2nc(-c3ccc(N4CCOCC4)nc3)ncc2C)cc1	ULK1 primary 59
Cc1ncn(-c2ccc(Nc3ncc4cccc(-c5ccccc5)c4n3)cc2)n1	none
NC(=O)c1ccc(-c2nc(NCc3ccccc3)c3ncn(-c4ccccc4)c3n2)cc1	none
Cc1ccn2cc(-c3ccc(NS(=O)(=O)c4cccc(F)c4)cc3)nc2n1	none (no result: ASK1 inh)
c1cc(-c2ccc3cnc(Nc4ccc(-n5cnc(N6CCOCC6)n5)cc4)nc3c2)c[nH]1	none
Nc1nccc(-c2ccc3nc(C4COc5ccccc5C4)[nH]c(=O)c3c2)n1 (stereo not drawn)	none
Cc1ncn(-c2ccc(Nc3ncc4cccc(-c5ccncc5)c4n3)cc2)n1	none
c1ccc(CN2CCC(Nc3nc(Nc4ccc(-n5ccnc5)cc4)nc4nc[nH]c34)CC2)cc1	none
OCC1CCCN1c1nc(Nc2ccc(N3CCOCC3)cc2)c2ncn(-c3ccsc3)c2n1 (stereo not drawn)	none
CC(C)n1cc(-c2ccc3cnc(Nc4ccc(-n5cnc(N6CCOCC6)n5)cc4)nc3c2Cl)cn1	ULK1 primary 53
O=c1[nH]c2ccc(N=Cc3ccc(F)cc3)cc2[nH]1	none (no result: ASK1 inh)
COc1c(Br)ccc2cnc(Nc3ccc(-n4cnc(N5CCOCC5)n4)cc3)nc12	none
CC(C)c1nc2ccc(-c3cnn(C)c3)cc2c(=O)[nH]1	none
Nn1cnnc1N/N=C/c1ccc(-c2cccc([N+](=O)[O-])c2)o1	ULK1 primary 45 (no result: ASK1 inh)
O=C(NCc1cccc(C(F)(F)F)c1)c1ccc2nc(Nc3ccccc3)sc2c1	none
COc1cc(Nc2nc(Nc3ccncn3)ncc2C)cc(OC)c1OC	none
CCNc1nc(C)cc(NCCO)n1	none
CNS(=O)(=O)c1ccccc1Nc1cc(Nc2cc(-c3cncnc3)nc(C)n2)ncc1C(F)(F)F	ULK1 primary 73
COc1cc(NC(=O)c2ccc3nc(-c4ccc(C(=O)N5CCN(C)CC5)cc4)sc3c2)cc(OC)c1OC	none
CN1CCN(C(=O)c2ccc(Nc3nccc(-c4ccccc4)n3)cc2)CC1	none
CC(C)c1cc(C(C)C)c(CC(=O)NS(=O)(=O)Oc2c(C(C)C)cccc2C(C)C)c(C(C)C)c1	ULK1 primary 85 (no result: ASK1 inh)
Cc1cc2c(C(C)C)c(O)c(O)c(C=O)c2c(O)c1-c1c(C)cc2c(C(C)C)c(O)c(O)c(C=O)c2c1O	ULK1 primary 57 (no result: ASK1 inh)
Cn1cc(-c2ccc3cnc(Nc4ccc(-n5cnc(N6CCOCC6)n5)cc4)nc3c2Cl)cn1	ULK1 primary 47
COc1cc(/C=N/Nc2nncn2/N=C/c2ccc(O)c(OC)c2)ccc1O	ULK1 primary 51 (no result: ASK1 inh)
COc1cc(Nc2nc(Nc3ccncc3)nc3c2ncn3-c2ccsc2)cc(OC)c1OC	none
COc1cc(N2CCOCC2)ccc1Nc1cc(Nc2ccccc2C(N)=O)c(C(F)F)cn1	ULK1 primary 83
Cc1n[nH]c(C)c1-c1ccc2nc(C(C)C)[nH]c(=O)c2c1	ULK1 primary 60
CCNc1nccc(Nc2ccccc2)n1	none
NC(=O)c1cnccc1Nc1ccnc(Nc2ccc(N3CCOCC3)cc2)c1	ULK1 primary 44
NS(=O)(=O)c1ccc(Nc2nccc(-c3ccc(Nc4ccccc4)cc3)n2)cc1	none
O=C(Nc1cnn(-c2cccc(CNCCN3CCOCC3)c2)c1)Nc1ccccc1Cl	none
O=S(=O)(O)c1ccccc1O	none (no result: ASK1 inh)
Cc1cnc(Nc2ccncc2)nc1NCCOc1ccccc1	ULK1 primary 50
O=C(NCCCN1CCCC1=O)c1csc(N2CCCC2CO)n1 (stereo not drawn)	none
O=c1ccc(-c2ccc3cnc(Nc4ccc(-n5cnc(N6CCOCC6)n5)cc4)nc3c2)c[nH]1	none
CN(C)CCOc1cc(-c2cn[nH]c2)ccc1NC(=O)C1COc2ccc(F)cc2C1 (stereo not drawn)	none
CNC(=O)c1ncccc1Nc1cc(Nc2ccc(N3CCOCC3)cc2OC)ncc1C(F)(F)F	ULK1 primary 46
COCC(=O)Nc1ccc(Nc2nc(C)cc(N3CCOCC3)n2)cc1	none (no result: ASK1 inh)
O=C(Cn1c(CO)cnc1SCc1ccc(F)cc1)NCc1ccc(Cl)cc1	none (no result: ASK1 inh)
CCCNC(=O)C1CCN(c2ccc(N3CCCC3CO)nn2)CC1 (stereo not drawn)	none
CC(C)N(CCNc1nc(Nc2ccc3ncccc3c2)nc2nc[nH]c12)C(C)C	none
Clc1cnc(Nc2ccc(-n3cnc(N4CCOCC4)n3)cc2)nc1-c1ccno1	none
CNC(=O)c1ncccc1Nc1cc(Nc2ccc(C(=O)N(C)C)cc2OC)ncc1C(F)(F)F	none
CCCCCCCCCCCCCCCC[N+](C)(C)Cc1ccccc1	ULK1 primary 48 (no result: ASK1 inh)
CCCNC(=O)Cc1csc(NC(=O)c2ccccc2)n1	none (no result: ASK1 inh)
Cc1nc(C)n(-c2ccc(Nc3cc(-c4cnn(C)c4)ccn3)cc2)n1	none
CN1Cc2cccc(Nc3cc(Nc4cccc5c4C(=O)N(C)C5)c(C(F)(F)F)cn3)c2C1=O	none
CC(C)n1cnc2c(Nc3ccc(N4CCOCC4)cc3)nc(Nc3ccc(N4CCOCC4)cc3)nc21	none
Cc1cnc(Nc2ccncc2)nc1NCCCN1CCCC1=O	none
COc1cc(C)c(S(C)=O)cc1OC (stereo not drawn)	none (no result: ASK1 inh)
CNC(=O)c1ccccc1Nc1cc(Nc2ccc(N3CCS(=O)CC3)cc2OC)ncc1C#N	ULK1 primary 90
